PubChem BioAssay (Tox21)
Results filed as inconclusive are left out. A call without a number means that no potency is given here. Some structures have more than one record in an assay (separate samples or runs), and their calls can disagree. Calls of active or inactive are those of the source. Calls follow the shape of the dose curve; as a rule, active = well fitted cell-killing curve with a large enough effect in the repeat runs; inconclusive = weak or mixed curves, or effect the other way; inactive = flat fitted curve, though single readings scatter.

Assay: qHTS RealTime-Glo MT Cell Viability Assay in HEK293 cells - 16 hour (AID 1224872); also: nearly all actives have a fitted effect of over 50% in size
Conditions: RealTime-Glo luminescence; series mostly up to 76.8 µM
Text: National Center for Advancing Translational Sciences [NCATS]
NIH Chemical Genomics Center [NCGC]
U.S. Environmental Protection Agency [EPA]
National Institutes of Environmental Health Sciences [NIEHS]
National Toxicology Program [NTP]
U.S. Food and Drug Administration [FDA]
Measure of cell viability is critical in the cell-base assay. Analysis of cell viability is necessary for the characterization of cell responses to cytotoxic drugs and environmental stress. A RealTime-Glo MT Cell Viability Assay to monitor cell viability in real time of continues cell culture during 40 hours of compound treatment was used to screen Tox21 10K library compounds in Hek293 cells. The RealTime-Glo MT Cell Viability Assay is a nonlytic, homogeneous, bioluminescent method to measure cell viability in real time using a simple, plate-based method. The assay involves adding NanoLuc luciferase and a cell-permeant prosubstrate to cells in culture. Viable cells reduce the proprietary prosubstrate to generate a substrate for NanoLuc luciferase. This substrate diffuses from cells into the surrounding culture medium, where it is rapidly used by the NanoLuc Enzyme to produce a luminescent signal. The signal correlates with the number of viable cells, making the assay well suited for cytotoxicity studies.
Tox21 Assay Protocol Summary:
The mixture of Hek293 cell suspension and reagents were dispensed at 600cells/6 ul/well in 1536-well tissue culture treated black solid bottom plates using a Multidrop dispenser. After the assay plates were incubated at a 37 C/5% CO2 incubator for 5 hours, 23 nL of compounds dissolved in DMSO, positive and negative controls was transferred to the assay plate by a pintool work station. The plates were incubated at 37 C for 40 hours. The luminescence intensity were measured at 0h, 8h, 16h, 24h, 32h and 40h time points using ViewLux plate reader during compound treatment.
Potency is read from the fitted curve at half-maximal effect.

Compound	Potency
CC(C)C(C)(N)C#N (stereo not given)	inactive
CC1=C2[C@H]3OC(=O)[C@@H](C)[C@@H]3CC[C@@]2(C)C=CC1=O	inactive
CCOC(=O)C(SP(=S)(OC)OC)c1ccccc1 (stereo not given)	inactive
CC1N=C(N)OC1c1ccccc1 (stereo not given)	inactive
O=C1CC(=O)NC(=O)N1	inactive
NCC1(CC(=O)O)CCCCC1	inactive
CNC(=O)O/N=C(/CSC)C(C)(C)C	inactive
CCOP(=S)(OCC)Oc1ccc(Cl)cc1Cl	inactive
O=C(Cl)OCc1ccccc1	inactive
O=C(O)CBr	inactive
C=CCCC#N	inactive
CCCN1CCC[C@@H]2Cc3nc(N)ncc3C[C@H]21	inactive
CCNc1nc(NCC)nc(SC)n1	inactive
CCOC(=O)COc1ccc(Cl)cc1Cl	inactive
CCOC(=O)CCl	inactive
COC[C@@H](NC(C)=O)C(=O)NCc1ccccc1	inactive
ClCC1CO1 (stereo not given)	inactive
ClC1=C(Cl)C2(Cl)C(CBr)CC1(Cl)C2(Cl)Cl (stereo not given)	43.6 µM (active) and inactive
Cc1ccc(-c2nc3ccc(C)cn3c2CC(=O)N(C)C)cc1	inactive
O=C(Cl)C(Cl)Cl	inactive

Compound	Potency
CN1COCN(Cc2cnc(Cl)s2)/C1=N\[N+](=O)[O-]	inactive
CN(C)C(=O)Oc1cc(OC(=O)N(C)C)cc(C(O)CNC(C)(C)C)c1 (stereo not given)	inactive
CCC1(c2cccc(O)c2)CCCCN(C)C1 (stereo not given)	inactive
BrCc1ccc(Br)cc1	inactive
CCN(CCO)CCn1c(Cc2ccccc2)nc2c1c(=O)n(C)c(=O)n2C	inactive
ClCOCCl	inactive
CCC(CC)(CNC(=O)CCCO)c1cccc(OC)c1	inactive
C=C(Cl)CCl	inactive
Cn1c(N)nc2c3cccnc3ccc21	inactive
CCCOc1nn(C(=O)NS(=O)(=O)c2ccccc2C(=O)OC)c(=O)n1C	inactive
O=C(O)C(Br)(Br)Br	inactive
NCCOS(=O)(=O)O	inactive
NC(=O)CS(=O)C(c1ccccc1)c1ccccc1 (stereo not given)	inactive
O=C(CCl)NCO	inactive
BrCC1CO1 (stereo not given)	inactive
CC[C@H](O)C(C[C@H](C)N(C)C)(c1ccccc1)c1ccccc1	inactive
C[C@H](N)C(=O)c1ccccc1	inactive
N#CC(Br)(Br)C(N)=O	inactive
CS(=O)(=O)Cl	inactive
CCCOC(=O)c1cncn1C(C)c1ccccc1 (stereo not given)	inactive
